# Source: the antibiotic and cytotoxicity screens of Wong et al. (2023)
# Out of some 39,000 compounds screened, about 3,300 (8.5%) were called active. Only a selection was taken, and actives are over-represented in it overall.
# Tested on: HepG2
# Test: cytotoxicity call (relative viability < 0.9)
# Settings: 10 µM
row,Structure (SMILES),cytotoxicity call
1,COc1ccc(CN(C)C[C@@H]2Oc3ccc(NC(=O)CCCN(C)C)cc3C(=O)N([C@@H](C)CO)C[C@H]2C)cc1,inactive
2,C[C@H]1CN([C@@H](C)CO)S(=O)(=O)c2ccc(C#Cc3ccccc3F)cc2O[C@@H]1CN(C)C(=O)Cc1cccnc1,inactive
3,C[C@@H]1CCCCO[C@H](CN(C)C(=O)Nc2cccc3ccccc23)[C@H](C)CN([C@H](C)CO)C(=O)c2cc(NS(=O)(=O)c3cccs3)ccc2O1,active
4,CC(C)(C)S(=O)N1Cc2cc(C(=O)NCc3ccc(Oc4ccccc4)cc3)nc(-c3cccc(C#CCC4CCCC4)c3)c2[C@@H]1CCO (some centres undefined),inactive
5,C[C@@H]1CN([C@H](C)CO)C(=O)c2c(c3ccccc3n2C)-c2ccccc2CO[C@@H]1CN(C)Cc1ccccc1,active
6,C[C@@H]1CCCCO[C@H](CN(C)Cc2ccccc2)[C@H](C)CN([C@@H](C)CO)C(=O)c2cc(NC(=O)Nc3ccc(F)cc3)ccc2O1,active
7,O=C(NCCCN1CCOCC1)[C@H]1[C@H](CO)[C@H]2Cn3c(cccc3=O)[C@@H]1N2C(=O)NC1CCCC1,inactive
8,C[C@H]1CCCCO[C@H](CN(C)C(=O)c2ccccc2)[C@@H](C)CN([C@@H](C)CO)C(=O)c2cc(NC(=O)CCC(F)(F)F)ccc2O1,inactive
9,COc1ccc(S(=O)(=O)Nc2ccc3c(c2)CC(=O)N([C@@H](C)CO)C[C@H](C)[C@H](CN(C)Cc2ccc(Cl)c(Cl)c2)O3)cc1,active
10,C[C@@H]1CCCCO[C@@H](CN(C)C(=O)NC2CCCCC2)[C@H](C)CN([C@@H](C)CO)C(=O)c2cc(NC(=O)c3ccccc3)ccc2O1,inactive
11,Cc1noc(C)c1S(=O)(=O)N(C)C[C@H]1OCCCC[C@H](C)Oc2ccc(NS(C)(=O)=O)cc2C(=O)N([C@@H](C)CO)C[C@@H]1C,inactive
12,C[C@H](CO)N1C[C@H](C)[C@H](CN(C)S(=O)(=O)c2ccccc2)Oc2c(NC(=O)c3ccncc3)cccc2C1=O,inactive
13,COc1ccc(S(=O)(=O)Nc2ccc3c(c2)C(=O)N([C@H](C)CO)C[C@H](C)[C@H](CN(C)Cc2ccc(Cl)c(Cl)c2)O3)cc1,inactive
14,C[C@@H]1CCCCO[C@H](CN(C)C(=O)Nc2ccc(C(F)(F)F)cc2)[C@H](C)CN([C@@H](C)CO)C(=O)c2cc(NC(=O)Nc3ccccc3)ccc2O1,inactive
15,CNC(=O)Cc1cnc(N)s1,inactive
16,C[C@@H]1CN([C@H](C)CO)C(=O)Cc2cc(NC(=O)Cc3cn(C)c4ccccc34)ccc2O[C@@H]1CN(C)Cc1ccc(-c2ccccc2)cc1,active
17,C[C@H]1CN([C@@H](C)CO)C(=O)c2cc(NC(=O)Cn3cnnn3)ccc2O[C@H]1CN(C)S(C)(=O)=O,inactive
18,Cc1ccc(S(=O)(=O)Nc2ccc3c(c2)CC(=O)N([C@H](C)CO)C[C@@H](C)[C@@H](CN(C)Cc2ccncc2)O3)cc1,active
19,CCCn1nc(C)c(CN)c1C,inactive
20,C[C@@H]1CN([C@H](C)CO)C(=O)c2cccc(NS(=O)(=O)c3ccc(Cl)cc3)c2O[C@@H]1CN(C)Cc1ccc(C(F)(F)F)cc1,inactive
21,C[C@@H]1CN([C@@H](C)CO)C(=O)Cc2cc(NS(=O)(=O)c3ccc(Cl)cc3)ccc2O[C@H]1CN(C)Cc1ccc(Oc2ccccc2)cc1,active
22,COc1ccc(S(=O)(=O)N(C)C[C@H]2Oc3c(cccc3N(C)C)C(=O)N([C@@H](C)CO)C[C@@H]2C)cc1,inactive

row,Structure (SMILES),cytotoxicity call
1,C[C@@H]1CCCCO[C@@H](CN(C)C(=O)NC2CCCCC2)[C@H](C)CN([C@@H](C)CO)C(=O)c2cc(NC(=O)CCCCCC(=O)Nc3ccccc3N)ccc2O1,inactive
2,COc1ccccc1CNC(=O)C[C@H]1C[C@@H]2c3cc(NC(=O)Nc4ccc(C(F)(F)F)cc4)ccc3O[C@@H]2[C@@H](CO)O1,inactive
3,CNCCC(Oc1cccc2ccccc12)c1cccs1.Cl (centres undefined),active
4,C[C@@H]1CCCCO[C@H](CN(C)Cc2ccc(C(=O)O)cc2)[C@@H](C)CN([C@H](C)CO)C(=O)c2cc(NC(=O)C3CCCCC3)ccc2O1,inactive
5,CC(C)(C)c1nc[nH]c1/C=c1\[nH]c(=O)/c(=C/c2ccccc2)[nH]c1=O,inactive
6,C[C@@H]1CCCCO[C@@H](CN(C)C(=O)Nc2ccccc2)[C@@H](C)CN([C@H](C)CO)C(=O)c2cc(NS(=O)(=O)c3cccs3)ccc2O1,inactive
7,N[C@H]1[C@H](CCCCC(=O)O)SC[C@@H]1N,inactive
8,C[C@H]1CN([C@@H](C)CO)C(=O)Cc2cc(NC(=O)C3CCCCC3)ccc2O[C@@H]1CN(C)Cc1ccc(-c2ccccc2)cc1,inactive
9,O=C(N[C@H]1C=C[C@@H](CC(=O)N2CCOCC2)O[C@@H]1CO)c1ccccn1,inactive
10,COc1ccc(-c2cn3cc(C(=O)NCC(N)=O)nc3c(=O)n2CC2CC2)c(F)c1,inactive
11,COC1=C2C[C@H](C)C[C@H](OC)[C@@H](O)[C@H](C)/C=C(\C)[C@H](OC(N)=O)[C@H](OC)/C=C/C=C(\C)C(=O)NC(=CC1=O)C2=O,active
12,CS(=O)(=O)N1C[C@@H]2COC[C@@]2(CN2CCOCC2)C1,inactive
13,Nc1ncnc2c1ncn2[C@H]1CCCO1,inactive
14,C=C(C(=O)O)[C@@H](CCCCCCOC(=O)C(=O)OCCCCCC[C@@H](C(=C)C(=O)O)C(=O)O)C(=O)O,inactive
15,C=C(C)[C@H]1CC=C(C)CC1,inactive
16,CC(C)(C)NC[C@@H](O)CSc1nc(-c2ccc(C(N)=O)s2)cs1,inactive
17,COc1cccc(NC(=O)N[C@H]2CC[C@H](CC(=O)N3CCN(C)CC3)O[C@H]2CO)c1,inactive
18,COC(=O)[C@@]12CCC(C)(C)C[C@@H]1[C@@H]1C(=O)C=C3[C@]4(C)C=C(C#N)C(=O)C(C)(C)[C@H]4CC[C@]3(C)[C@@]1(C)CC2,active
19,C[C@H](CO)N1C[C@H](C)[C@@H](CN(C)Cc2ccc(Oc3ccccc3)cc2)Oc2ccc(NC(=O)NC3CCCCC3)cc2CC1=O,inactive
20,C[C@@H]1CCCCO[C@H](CN(C)C(=O)Nc2cccc3ccccc23)[C@@H](C)CN([C@H](C)CO)C(=O)c2cc(NS(=O)(=O)c3cccs3)ccc2O1,inactive
21,C[C@H](CO)N1C[C@H](C)[C@@H](CN(C)S(=O)(=O)c2ccccc2)Oc2c(NC(=O)C3CC3)cccc2C1=O,inactive
22,C[C@H]1CN([C@@H](C)CO)C(=O)CCCn2cc(nn2)CO[C@H]1CN(C)Cc1ccc(C(=O)Nc2ccccc2N)cc1,inactive

row,Structure (SMILES),cytotoxicity call
1,C[C@H](CO)N1C[C@H](C)[C@@H](CN(C)C(=O)Nc2ccc(F)cc2)OCCCC[C@H](C)Oc2ccc(NS(=O)(=O)c3ccc(Cl)cc3)cc2C1=O,inactive
2,C[C@@H]1CN([C@@H](C)CO)C(=O)c2cccc(NS(=O)(=O)c3ccc(Cl)cc3)c2O[C@H]1CN(C)Cc1ccc(-c2ccccc2)cc1,inactive
3,Cc1oc(C(C)(C)C)cc1C(=O)Nc1ccc(C(C)C)cc1,inactive
4,C[C@@H]1CN([C@@H](C)CO)C(=O)c2cc(NC(=O)Nc3ccc4c(c3)OCO4)ccc2O[C@@H](C)CCCCO[C@H]1CN(C)Cc1ccc(Cl)c(Cl)c1,inactive
5,C[C@@H]1CN([C@H](C)CO)S(=O)(=O)c2ccc(C#Cc3ccc(F)cc3)cc2O[C@H]1CN(C)S(=O)(=O)c1ccc(F)cc1,inactive
6,C[C@H]1CN([C@@H](C)CO)S(=O)(=O)c2ccc(C#CC3(O)CCCC3)cc2O[C@H]1CN(C)C(=O)Nc1cccc(F)c1,inactive
7,Cc1ccc(Oc2ccccc2)c(NC(=O)c2ccccc2)c1,active
8,C[C@H]1CCCCO[C@H](CN(C)Cc2ccc(Cl)c(Cl)c2)[C@@H](C)CN([C@@H](C)CO)C(=O)c2cc(NS(C)(=O)=O)ccc2O1,inactive
9,CCNC(=O)N1CCN(CCO)CC1,inactive
10,O=C(C[C@H]1CC=CC[C@H](NC(=O)OCC2c3ccccc3-c3ccccc32)C(=O)OCCNC1=O)NCCO,inactive
11,C[C@@H]1CCCCO[C@H](CN(C)CC2CCCCC2)[C@H](C)CN([C@@H](C)CO)C(=O)c2cc(NC(=O)Cc3ccccc3)ccc2O1,inactive
12,C[C@H](CO)N1C[C@H](C)[C@H](CN(C)C(=O)C2CCCCC2)OCCCC[C@H](C)Oc2ccc(NS(=O)(=O)c3cccs3)cc2C1=O,inactive
13,CCc1nc2ccc(C(=O)NCCOc3ccc(OC)cc3)cn2c1N(CC)Cc1cccc(Br)c1,inactive
14,C[C@@H]1CN([C@@H](C)CO)C(=O)Cc2cc(NC(=O)Nc3ccccc3)ccc2O[C@H]1CN(C)C(=O)Nc1ccc(C(F)(F)F)cc1,inactive
15,C[C@H](CO)N1C[C@H](C)[C@@H](CN(C)Cc2cccc3c2OCCCO3)OCc2ccccc2-c2c(n(C)c3ccccc23)C1=O,inactive
16,Cc1ccc(S(=O)(=O)N(C)C[C@H]2Oc3ccc(NC(=O)Nc4ccc(C(F)(F)F)cc4)cc3CC(=O)N([C@@H](C)CO)C[C@@H]2C)cc1,active
17,COc1cc(C(=O)NC2CCN(C)CC2)ccc1Nc1ncc2c(n1)N(C1CCC(O)CC1)CCC(=O)N2C (centres undefined),inactive
18,O=C(C[C@@H]1C=C[C@H](NS(=O)(=O)c2ccccc2F)[C@H](CO)O1)NCCCN1CCOCC1,inactive
19,Cc1noc(C)c1S(=O)(=O)Nc1ccc2c(c1)CC(=O)N([C@@H](C)CO)C[C@H](C)[C@@H](CN(C)S(=O)(=O)c1ccc(Cl)cc1)O2,inactive
20,C[C@@H]1CCCCO[C@H](CN(C)C(=O)Nc2ccc(F)cc2)[C@@H](C)CN([C@H](C)CO)C(=O)c2cc(NC(=O)c3ccncc3)ccc2O1,inactive
